Measurements reported in PubChem BioAssay (NCI).
About 83,000 compounds went through this panel and 20% of them were active in at least one assay; those are over-represented in the sample as a whole.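 How to read the values: 0–100, growth inhibition (40 = 60% inhibited); 0, no net growth; -100 to 0, cell death (-40 = 40% of starting cells died; -100 = all dead).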 Unmarked numbers belong to inactive results. Calls of active or inactive are those of the source. The calls were made as follows: active = growth percent below 10; inactive = the rest.

Legend:
Assay in all cases: NCI-60 one-dose screen, 48 h (100 = growth as untreated, 0 = no growth, -100 = all killed)
Conditions in all cases: 10 µM unless noted
[1] = tested on: HCT-15 colon
[2] = tested on: HT29 colon
[3] = tested on: SNB-75 CNS
[4] = tested on: SNB-19 CNS
[5] = tested on: SK-MEL-5 melanoma
[6] = tested on: UACC-62 melanoma
[7] = tested on: LOX IMVI melanoma
[8] = tested on: SK-MEL-28 melanoma
[9] = tested on: SK-MEL-2 melanoma
[10] = tested on: SN12C renal
[11] = tested on: UO-31 renal
[12] = tested on: TK-10 renal
[13] = tested on: ACHN renal
[14] = tested on: CAKI-1 renal
[15] = tested on: CCRF-CEM leukemia
[16] = tested on: MOLT-4 leukemia
[17] = tested on: U251 CNS
[18] = tested on: EKVX NSCLC
[19] = tested on: A498 renal
[20] = tested on: PC-3 prostate

| Structure (SMILES) | growth [1] | growth [2] | growth [3] | growth [4] | growth [5] | growth [6] | growth [7] | growth [8] | growth [9] | growth [10] | growth [11] | growth [12] | growth [13] | growth [14] | growth [15] | growth [16] | growth [17] | growth [18] | growth [19] | growth [20] |
| --- | --- | --- | --- | --- | --- | --- | --- | --- | --- | --- | --- | --- | --- | --- | --- | --- | --- | --- | --- | --- |
| Nc1n[nH]c2cccc(C#Cc3cccc(C(=O)Nc4cc(CN5CCOCC5)cc(C(F)(F)F)c4)c3)c12 | 31.8% | 18% | 44.1% | 66.7% | 29% | 11.7% | 7.72% (active) | 14.6% | 4.06% (active) | 39.1% | 17.6% | 67.7% | 27% | 48.8% | 19.4% | 23.8% |  |  |  |  |
| C=CCN1C(=O)/C(=C/C(=O)OC)S/C1=N\NC(=O)c1cc2ccc1/C=C\c1ccc(cc1)/C=C\2 | 66.9% | 46% | 78.1% | 84.7% |  | 77.2% | 78.8% | 102% | 97.3% | 86.9% | 75.4% | 108% | 87.9% | 87.8% | 22.9% | 35.4% | 81.8% | 90.8% |  |  |
| Cc1nn(-c2ccccc2)c(Cl)c1/C=N\N=c1/sc2ccccc2n1C | 103% | 93.3% | 107% | 98.6% | 104% | 87.1% | 117% | 103% | 114% | 86.8% | 93% | 99.1% | 107% | 101% | 92.7% |  |  | 110% | 83.1% |  |
| Cc1cnc(C(=O)Nc2nc3ccc(S(=O)(=O)Nc4ccc(C(C)(C)C)cc4)cc3[nH]2)cn1 | 18% | 12.8% | 5.59% (active) | 31.6% |  | 40.2% | 42.3% | 35.8% | 51.1% | 43.7% | 40.4% | 43.4% | 49.6% | 27.3% | 10.8% | 21.5% |  | 51% |  | 20.8% |
| N#Cc1c(NC(=O)NCc2ccccc2)sc2c1CCCCC2 | 15.2% | 9.68% (active) | 22.8% | 28.2% | 17.6% | 18.9% | 26.4% | 67.4% | 39.1% | 30.3% | 46.7% | 41.1% | 43.4% | 29.8% | 14.7% | 18% |  | 39.3% |  | 28.7% |
| COc1cccc(C(=O)NNc2nc(Cl)nc(N3CCN(C(c4ccccc4)c4ccccc4)CC3)n2)c1 | 13.3% | 20.3% | 89.3% | 77.4% | 91.2% | 76.5% | 2.99% (active) | 89.1% | 79.1% | 70.9% | 93.4% | 97.8% | 54.6% | 68.7% | -5.32% (active) | 4.48% (active) |  | 89.6% |  | 34.3% |
| COc1ccc2nc(-c3ccc(-c4noc(-c5cc(OC)c(OC)c(OC)c5)n4)cc3)[nH]c2c1 | 30.2% | 20.2% | 35.4% | 76.8% | 45% | 99.8% | 67.5% | 51.3% | 99.2% | 80.7% | 108% |  | 97.9% | 96.5% |  |  |  | 91.9% | 101% | 95.2% |
| O=C1c2cccc3c(-c4ccc5c(c4)ncn5C4CCCCC4)ccc(c23)C(=O)N1CCO | 98.5% | 83.6% | 86.6% | 98.1% | 62% | 74.4% | 87.4% | 116% |  | 93.8% | 62.1% | 101% | 94.7% | 77.5% | 79% | 71.9% |  | 76.4% | 103% | 85% |
| O=c1c2c(c(=O)n1O)c1c3ccc[nH]c3nc1c1nc3[nH]cccc3c12 | 97% | 89.7% | 87% | 70.8% | 85.8% | 63% | 72.6% | 96.2% | 99.4% | 80.5% | 91% | 117% | 88.3% | 68.9% | 28.5% | 43.7% |  | 93.4% | 94.5% | 67.7% |
| NC(=O)CSSCC(N)=O | 102% | 105% | 95.2% | 101% | 98.4% | 95.8% | 100% | 109% | 107% | 108% | 93% | 110% | 100% | 99% | 88.3% | 76.8% |  | 86.7% | 127% | 92.1% |
| CC(C)c1ccc(Nc2ccc3c(OCCCN4CCN(C)CC4)cccc3n2)cc1 | -35.9% (active) | -50.3% (active) | 68.9% | 63.7% | 58.3% | 1.02% (active) | -70.7% (active) | 13.7% | 105% | 91.3% | 71.5% | 91% | 80.4% | 64.4% | 30% |  |  | 80.7% | 77.8% | 62.9% |
| CCCCN1C=CCN(CCCC)C1 |  | 49.2% | 66.8% | 31.1% | -6.08% (active) | 24.5% | 68.8% | 40% | 24.4% | 34.8% | 74.6% | 56.8% | 98.1% | 86% | 87.2% |  | 22.4% | 47.5% | 78.4% | 32.4% |
| NS(=O)(=O)c1ccc(CCN2C(=O)C=CC2=O)cc1 |  | 97.2% | 99.3% | 107% | 104% | 104% | 97% | 107% | 98.2% | 110% | 84.5% | 89.7% | 102% | 94.8% | 99% | 97.4% | 104% | 102% | 106% | 100% |
| COc1cc(/C=C\c2cc(OC)c(OC)c(OC)c2)cc(NC(=O)/C=C/c2cc(OC)c(OC)c(OC)c2)c1OC |  | 32% | 51.8% | 72% | -45.3% (active) | 29.7% | 35.5% | 47.6% | 47% | 66.9% | 24.9% | 71.3% | 52.7% | 22.7% | 25.8% | 30.9% | 71% | 47.6% | 41.5% | 29.3% |
| O=S(=O)(NCCCNc1nccc(-c2c(-c3cccc(O)c3)nc3occn23)n1)c1ccc(Cl)cc1 |  | 36.3% | 92% | 108% |  | 9.05% (active) | 44.4% | 30.3% |  | 71.5% | 89.8% | 143% | 81% | 75.9% | 73.2% | 71.3% | 102% | 99.6% |  | 82.7% |
| CCCCCOc1ccc(/C=N/Nc2cc(C)nc3ccc(Cl)cc23)cc1 |  | -18.9% (active) | 41% | 16.9% | 74.2% | 83.6% | -96.9% (active) | -85.8% (active) | 93.1% | -88.1% (active) | -99.6% (active) | -22.5% (active) | -73.5% (active) | 28.7% | 1.69% (active) | -38.9% (active) | -75% (active) | 66.7% |  | 9.76% (active) |
| Nc1n[nH]c2cccc(C#Cc3cccc(C(=O)Nc4cccc(C(F)(F)F)c4)c3)c12 |  | 38.8% | 77.9% | 104% | 53.8% | 42.7% | 38% | 53.5% | 33.8% | 67.3% | 37.2% | 97.5% | 54.7% | 68.4% | 32.1% | 39.2% | 72.8% | 89.7% |  | 72.3% |
